# From PubChem BioAssay AID686971 (National Center for Advancing Translational Sciences (NCATS), 2013)
# Out of some 360,000 compounds screened, about 7,500 (2.1%) were called active. Another 8% or so got no clear call; they are omitted. The sample holds actives, similar compounds and a random draw of the others, so the mix is not that of the screen. Unmarked numbers belong to inactive results. Calls come from the whole dose curve; as a rule, active = well fitted cell-killing curve with a large enough effect; inconclusive = small, poorly fitted or top-dose-only effect, or effect the other way, or another doubt; inactive = no such curve, though single readings can be large or run the other way.
# Assay: qHTS for induction of synthetic lethality in tumor cells producing 2HG: qHTS for the HT-1080-IDH1KD cell line
# Details: HT-1080 IDH1 knockdown viability, ATP luminescence, 48 h; series mostly up to 46.1 µM; activity, negative = toxicity: at the top concentration
# Source text: Unbiased genomic sequencing for 22 glioma genomes found recurrent mutation of IDH1 on chromosome 2q33, a gene encoding the cytosolic isoform of IIDH1 associated with the tri-carboxylic acid cycle (TCA) that catalyzes the oxidative decarboxylation of isocitrate, yielding alpha-ketoglutarate and CO2 via NADP+ to NADPH conversion. Subsequent studies confirmed the recurrent IDH mutations in up to 70% of secondary gliomas and in 10% of AML cases. In addition, the somatic mutation of cancer-associated IDH1 is a point mutation resulting in various amino-acid substituents at Arginine132 (IDH1 R132), a key residue found in the enzyme's active site that when mutated, results in the loss-of-function in metabolizing isocitrate but confers a gain-of-function to produce the oncometabolite 2-hydroxyglutarate (2HG). This in effect defines IDH1 as an oncogene and provides an extraordinary opportunity to discover chemical probes against mutant IDH1 that may translate into much needed new therapies for glioma and AML patients.
# This assay aims to perform a synthetic-lethal screen for chemical probes specific for 2HG-producing tumor cells using matched paired cell lines (1) HT-1080-NT fibrosarcoma cell line that overproduces 2HG and (2) HT-1080-IDH1KD cell line which has IDH1 expression knocked-down. Desirable compounds are toxic to the NT fibrosarcoma cell line but not to the IDH1KD cell line. The data in this AID corresponds to the results of the qHTS against the HT-1080 IDH1KD cell line.
# [1] Dang L, Jin S, Su SM. IDH mutations in glioma and acute myeloid leukemia. Trends of Mol Med. 2010; 16(9): 387-97.
# [2] Dang L et al. Cancer-associated IDH1 mutations produce 2-hydroxyglutarate. Nature. 2010; 465(7300):966.
# Molecular Libraries Probe Production Centers Network [MLPCN]
# NIH Chemical Genomics Center [NCGC]
# Assay Submitter (PI): Lenny Dang Ph.D., Agios Pharmaceuticals
# Suspensions of trypsinized HT-1080-IDH1KD cells were dispensed into white, tissue culture-treated, solid 1536-well plates at 5uL/well (750 cells/well final concentration) in RPMI medium supplemented with 5% FBS. Plates were incubated at 37 degrees C for 2 hours, after which 23 nL of compounds or DMSO were delivered to each well using a pin tool. Plates were then incubated at 37 degrees C for an additional 48 hours. CellTiter-Glo viability reagent (Promega) was dispensed into wells (2.5uL/well) and incubated at room temperature for 10 minutes. The plates were measured on a PerkinElmer ViewLux plate reader for luminescent signal (clear filter, 1 sec exp.). DMSO-treated control wells and media-only (no cells) control wells were used to normalize %Activity of identified toxic compounds; DMSO-treated wells corresponded to 0%Activity (100% viability), while media-only controls were used to normalize 100%Activity (0% viability). To minimize variability between cell lines, both HT-1080-NT and HT-1080-IDH1KD lines were dispensed and treated with identical compound series in single batches.
# Concentration-response curves were fitted to the signals arising from the resulting luminescence. The concentration-effect curves were then classified based on curve quality (r2), response magnitude and degree of measured activity, and compounds were subsequently categorized based on their curve class.
# Potency is the fitted concentration of half-maximal effect.
SMILES,Potency,"activity, negative = toxicity"
Cc1ccc(F)c(S(=O)(=O)NC(=O)C2(C)CCN2C(=O)CCc2cccs2)c1 (stereo not drawn),–,14.3%
COc1ccccc1NC(=O)C1=C(C)Nc2nc3ccccc3n2C1c1cccs1 (stereo not drawn),5.17 µM (active),–
O=C(Nc1ccc(OCCO)cc1)c1csc([C@H]2C[C@H](O)[C@@H](CO)O2)n1,–,10.3%
COc1cc(OC)cc(C(=O)N[C@H](C(=O)Nc2nc3ccccc3[nH]2)C(C)C)c1,1.3 µM (active),–
Cc1ccc(S(=O)(=O)Nc2nc(C)cc(-n3nc(C)cc3C)n2)cc1,15.8 µM (active),–
CSc1ccccc1C(=O)Nc1cccc(C(C)=O)c1,–,-6.03%
CC1(C)CCc2cc(S(=O)(=O)N3CCN(c4nc(-c5cccs5)nc5ccccc45)CC3)ccc2O1,–,5.15%
CCC(=O)NCc1cc(-c2nn(C)c(=O)c3ccccc23)ccc1OC,–,-4.19%
O=C(c1ccc(CS(=O)Cc2ccccc2Cl)o1)N1CCN(c2ccccc2)CC1 (stereo not drawn),–,-1.14%
CCc1ccc(CNC(=O)C2CCN(c3nnc(C)c4c(C)n(-c5ccc(C)cc5)nc34)CC2)cc1,14.6 µM (active),–
COc1ccc(NC(=O)CN(C)C(=O)c2cc(C)oc2C)cc1,–,-0.701%
CCc1nc2ccc(C(=O)NC3CCN(Cc4ccccc4)CC3)cn2c1N(C)CCN1CCOCC1,–,-19.7%
CN(NC(=O)c1ccccc1F)c1nc(C(F)(F)F)nc2ccccc12,0.206 µM (active),–
O=C(COc1ccc(Br)cc1F)NC1CCN(Cc2ccccc2)CC1,–,-5.88%
COc1ccc2sc(N(CCCN(C)C)C(=O)c3ccc(S(=O)(=O)N(C)C4CCCCC4)cc3)nc2c1,–,-0.544%
CC1(C(=O)NS(=O)(=O)c2ccc(Cl)cc2)CCN1C(=O)CC1CCCC1 (stereo not drawn),–,28.5%
CC1(C(=O)Nc2ccc3c(c2)OCCO3)CN(S(C)(=O)=O)CC(=O)N1Cc1cccc(F)c1 (stereo not drawn),–,23%
Cc1cccc(N(CC(=O)N2CCCC2)S(C)(=O)=O)c1C,–,0.0682%
Cc1ccc(S(=O)(=O)Oc2ccc(/C=N/NC(=O)c3ccncc3)cc2)cc1,–,-19.2%
Clc1ccc(-c2cccc3nccn23)cc1,–,8.87%
Cc1nc(-c2ccc(Cl)cc2)sc1C(=O)CBr,–,-1.12%
Cc1nc2ccccc2nc(C)c1=NOCc1ccc(Cl)cc1Cl,–,-3.31%
O=C1CC[C@@H](C(=O)N2CSC[C@@H]2C(=O)Nc2ccc(C(F)(F)F)cc2)N1,–,-2.41%
COCCCn1c(C(=O)NC2CCCCC2)cc2c(=O)n3cccc(C)c3nc21,–,15.5%

SMILES,Potency,"activity, negative = toxicity"
CCc1nc2c(OCCOc3ccccc3)cccn2c1N(C=O)Cc1ccc(OC)cc1,–,-76.1%
COc1ccc(CNc2nc(NCc3ccc(OC)cc3)c3ncn(C4CCCC4)c3n2)cc1,4.61 µM (active),–
CN1OC[C@@H]2CN[C@H](c3ccc(-c4ccccc4)cc3)C[C@@H]21,–,-1.25%
Nc1cc(=O)c2[nH]cnc2[nH]1,–,-25.5%
O=C(/C=C/c1ccc(Cl)c([N+](=O)[O-])c1)c1ccc(O)cc1,11.6 µM (active),–
CNS(=O)(=O)c1ccc2c(c1)[nH]c(=S)n2C,–,-8.8%
CNc1cncc(-c2cccc(C(=O)N3CCOCC3)c2)n1,–,7.17%
COC(=O)[C@@]12C[C@@H](CC(=O)N3CCCCC3)C(=O)N(Cc3ccc4c(c3)OCO4)C1=CCC(C)(C)C2,–,-23.6%
O=C(NCCC1CCCCN1S(=O)(=O)c1ccc(F)cc1)C(=O)NC1CC1 (stereo not drawn),–,11.8%
CCC(O)C1CCN(Cc2cn(-c3ccc(OC)cc3)nc2-c2cccc(F)c2)CC1 (stereo not drawn),14.6 µM (active),–
C[C@H](NC(=O)CC[C@H]1O[C@@H](n2ccc(=O)[nH]c2=O)[C@H](O)[C@@H]1O)c1cccc2ccccc12,–,19.5%
Cc1ccc(NC(=S)N(CCCN2CCCC2)Cc2cccn2Cc2ccc(Cl)cc2)cc1,23.1 µM (active),–
c1ccc2cc3[nH]c(CN4CCCCC4)nc3cc2c1,–,-4.75%
O=C(COC(=O)Cc1ccc(Cl)cc1Cl)NCc1ccco1,–,-4.62%
COC(=O)C[C@@H]1C=C[C@@H](NC(=O)c2ccc3c(c2)OCO3)[C@@H](CO)O1,–,23.1%
Cc1cc(C)c2c(=O)n3c(nc2c1)C(CC(C)C)NC(=O)c1cc2ccccc2cc1-3 (stereo not drawn),–,-0.851%
CN(c1ccccc1)S(=O)(=O)c1ccc(Cl)c(C(=O)NCCc2c[nH]c3ccccc23)c1,–,-8.58%
CCCc1nc2ccccc2c(=O)n1NC(=O)c1c(O)c2ccccc2[nH]c1=O,11.2 µM (active),–
O=C(NC1CCN(Cc2ccccc2)CC1)c1cc(Br)c(Br)[nH]1,–,-5.71%
OC[C@@H]1CN(Cc2ccc(Cl)cc2)C[C@H](n2cnc3c(NCc4ccncc4)ncnc32)O1,–,15.5%
CC1CCN(C(=O)CSc2nnc(-c3ccco3)n2N)CC1,–,9.04%
CN(Cc1ccccc1)CC(O)COc1ccc(CNCc2cc3ccccc3s2)cc1 (stereo not drawn),20.6 µM (active),–
COc1ccc(C(=O)Nc2ccccc2C(=O)N/N=C/c2ccc(O)c(OC)c2)cc1,6.51 µM (active),–
COC(=O)c1ccccc1N=NNc1ccc([N+](=O)[O-])cc1,–,5.48%
